These entries were drawn from the full list.
aSyn 5UTR act: Activators via SNCA 5'UTR binding, MLPCN; actives 7.1% (n = 300,000); activity score, % (tested at 7.5 µM), hits read low; alpha-synuclein 5'UTR reporter, activators screen; in the data active means activity score below about -60%
* hit, by the source's call.

Screening COCc1cc(C)nc(SCC(=O)Nc2nc(C)cs2)c1C#N returned aSyn 5UTR act 55.
For Cc1cc(C(=O)Nc2sc3c(c2C#N)CCC3)no1 the results were aSyn 5UTR act -107*.
Screening Cc1cc(C)n(-c2ccc(C(=O)Nc3ccc4c(c3)OCCO4)cc2)n1 returned aSyn 5UTR act -101*.
`Clc1ccc2c(N/N=C/c3cccnc3)ccnc2c1` gave aSyn 5UTR act -81*.
Screening CCOC(=O)c1cnn(-c2ccc(C(C)C)cc2)c1NC(=O)C1CCC1 returned aSyn 5UTR act -81*.
Screening Cc1ccc(-c2cc3c(nn2)-c2ccccc2C3=O)cc1 returned aSyn 5UTR act 86.
`Cc1cccc(Nc2nnc(SCC3CCCCO3)s2)c1` (stereo not drawn) gave aSyn 5UTR act -184*.
Screening O=C(/C=C/c1ccc2c(c1)OCO2)NCc1ccco1 returned aSyn 5UTR act -68*.
For Cc1ccc(CSc2ncnc3c2cnn3-c2ccccc2)cc1 the results were aSyn 5UTR act -137*.
Screening O=C(NCC1CCCO1)c1cc2ccccc2cc1O (stereo not drawn) returned aSyn 5UTR act -125*.
For N#C/C(=C(/O)c1cccc(F)c1)c1nc2ccccc2s1 the results were aSyn 5UTR act -149*.
Cc1cc(C(=O)COC(=O)c2cc(Cl)ccc2N)c(C)n1Cc1ccco1 was read as aSyn 5UTR act -157*.
`CN(C)CCCn1cnc2c(c1=N)C(c1ccccc1)c1ccc3ccccc3c1O2` (stereo not drawn) gave aSyn 5UTR act 90.
For COc1cc(/C=N/NC(=O)CN2CCCCC2)ccc1OCc1ccc(Br)cc1 the results were aSyn 5UTR act -154*.
O=C(c1ccc([N+](=O)[O-])cc1)n1nc(-c2ccccc2)nc1NCc1ccccc1 was read as aSyn 5UTR act -67*.
Screening S=C(Nc1ccc(Cl)cc1)Nc1ccc2cn[nH]c2c1 returned aSyn 5UTR act -175*.
For NNC(=O)c1ccc(COc2ccc3c(c2)CCC3)o1 the results were aSyn 5UTR act -74*.
CCOC(=O)c1ccc(NCc2nc3ccccc3n2C)cc1 was read as aSyn 5UTR act -172*.
Cc1ccc(C(=O)CC(=O)c2ccc(C(C)(C)C)cc2)cc1 was read as aSyn 5UTR act -113*.
Cc1c(-c2ccc(Cl)cc2)[n+](=O)c(-c2ccccc2)cn1[O-] was read as aSyn 5UTR act -118*.
Screening COc1ccccc1/C=N\N=C(\N)c1ccccn1 returned aSyn 5UTR act -175*.
For Cc1cc(N2CCOCC2)n2ncc(-c3ccccc3Cl)c2n1 the results were aSyn 5UTR act -160*.
`Cc1ccc(CSc2nnc(SCC(=O)N/N=C/c3ccccc3OCC(=O)O)s2)cc1` gave aSyn 5UTR act 62.
For O=C(Nc1cccc(Cl)c1)NC1CCCCC1 the results were aSyn 5UTR act -121*.
COc1ccc(C2CC(c3ccccc3)=NN2C(=O)COC(=O)c2cccnc2)cc1 (stereo not drawn) was read as aSyn 5UTR act -62*.
`O=C(Nc1csc(Cl)c1)c1ccccc1` gave aSyn 5UTR act -161*.
Screening C(=N\NCc1ccccc1)/c1ccc2nccnc2c1 returned aSyn 5UTR act -106*.
COc1ccc(-n2ncc3c(NCCN4CCOCC4)ncnc32)cc1 was read as aSyn 5UTR act -69*.
For COc1ccc(Nc2nc(N)nc(CSC(=S)N3CCOCC3)n2)cc1 the results were aSyn 5UTR act -87*.
Nc1ccc(-c2ncc(-c3ccccc3)o2)cc1 was read as aSyn 5UTR act 86.
N/C(=N\OC(=O)c1cccc(F)c1)c1cccc([N+](=O)[O-])c1 was read as aSyn 5UTR act -104*.
COc1cc2nc(Nc3ccc(C)c(Cl)c3)nc(N)c2cc1OC was read as aSyn 5UTR act 99.
O=C(O)c1cccc(OCc2ccccc2Cl)c1 was read as aSyn 5UTR act -188*.
Cc1ccc(N/C=C2\C(=O)C3(C)CCC2C3(C)C)cc1C (stereo not drawn) was read as aSyn 5UTR act -63*.
Screening COc1ccc(C(=O)Nc2ccccc2C(=O)Nc2ccccn2)cc1 returned aSyn 5UTR act -104*.
`CC(=O)Nc1ccc(OS(=O)(=O)c2ccc([N+](=O)[O-])cc2)cc1` gave aSyn 5UTR act -115*.
`CCN(CC)Cc1c(O)ccc2c1O/C(=C\C=C\c1ccccc1)C2=O` gave aSyn 5UTR act -438*.
For CCn1ccc(C(=O)Nc2cccc(Cl)c2)n1 the results were aSyn 5UTR act -159*.
For [O-][n+]1c2cc(C(F)(F)F)ccc2c2n1CCN=C2c1ccc(Cl)cc1 the results were aSyn 5UTR act -65*.
`C/C(=N\Nc1ccc(C(=O)O)cc1)c1ccc(Cl)s1` gave aSyn 5UTR act -87*.
`CCCc1cc(=O)n2[nH]cc(-c3ccc(Cl)cc3)c2n1` gave aSyn 5UTR act 71.
Screening COc1cccc(-c2nc3ccc(C(=O)NC(C)Cc4cccnc4)cc3o2)c1 (stereo not drawn) returned aSyn 5UTR act -130*.
Screening COc1ccc(Nc2c(-c3ccco3)nc3ccc(C)cn23)cc1 returned aSyn 5UTR act -89*.
`COc1ccc(NC(=O)c2ccccn2)cc1OC` gave aSyn 5UTR act -88*.
`COc1cc(/C=C2/CCC/C(=C\c3cc(O)c(OC)c(Cl)c3)C2=O)cc(Cl)c1O` gave aSyn 5UTR act -143*.
Screening CN(C)c1ccc(-c2nnn(Cc3ccccc3Br)n2)cc1 returned aSyn 5UTR act -66*.
`C=CCOc1ccc(/C=C/C(C)=N\O)cc1` gave aSyn 5UTR act -110*.
Screening Cc1ccc(/C=N/NC(=O)c2ccc3c(c2)OCCO3)s1 returned aSyn 5UTR act -118*.
For CCN(CC)S(=O)(=O)c1cc([N+](=O)[O-])ccc1NNC(=O)Nc1ccc(Cl)c(Cl)c1 the results were aSyn 5UTR act 58.
For COC(=O)c1ccc(NC(=O)Nc2ccc(F)cc2F)cc1 the results were aSyn 5UTR act -111*.
`COc1ccc(C(=O)Nc2cccc([N+](=O)[O-])c2)cc1Br` gave aSyn 5UTR act -85*.
For COC(=O)c1ccc(C(=O)OC)c(NC(=O)Nc2ccc3c(c2)OCO3)c1 the results were aSyn 5UTR act -124*.
For COC(=O)c1ccc2c(c1)C(=O)/C(=C/c1ccc(O)cc1)O2 the results were aSyn 5UTR act -118*.
Screening COC(=O)Nc1nnc(-c2ccccc2Cl)s1 returned aSyn 5UTR act -94*.
O=C(/C=C/c1ccc2c(c1)OCO2)Nc1nncs1 was read as aSyn 5UTR act -115*.
For COc1cccc(N2CCN(C(=O)c3ccc4nc(N5CCC(C)CC5)sc4c3)CC2)c1 the results were aSyn 5UTR act -157*.
`O=C(Nc1nnc(SCc2ccccc2)s1)c1cc2c(s1)CCCC2` gave aSyn 5UTR act -80*.
`OCCn1c(-c2ccc3c(c2)OCO3)csc1=Nc1ccccc1` gave aSyn 5UTR act -97*.
Screening CC(=O)Nc1cc[n+](C(C)C(=O)c2ccc(Cl)cc2)cc1 (stereo not drawn) returned aSyn 5UTR act 51.
Screening CC(=O)Nc1ccccc1NC(=O)C/C(C)=N/NC(=O)c1ccccn1 returned aSyn 5UTR act -114*.
Screening Cc1nc(NC(=O)CSc2nnnn2C)sc1C returned aSyn 5UTR act -121*.
For CC(=O)Nc1ccc(Nc2ncnc3c2cnn3-c2cccc(C)c2)cc1 the results were aSyn 5UTR act -159*.
For CC(C)n1cnc2cc(NCc3ccco3)ccc21 the results were aSyn 5UTR act -109*.
`CCN1C(=O)/C(=C/N2CCc3ccccc32)SC1=S` gave aSyn 5UTR act -190*.

Assay outcomes from PubChem BioAssay.
